Shown are actives, neighbours in structure and some others; about 4.3% of the full set was active somewhere.
ADAM17 inh = ADAM17 inhibitors, primary screen, biochemical, QFRET | Disintegrin and metalloproteinase domain-containing protein 17 (Homo sapiens), P78536 | recombinant ADAM17, EDANS/DABCYL FRET peptide cleavage | inhibition, % at 6.95 µM | 370,000 tested, 0.83% active | AID 720648, 2013;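 active = inhibition above the mean of compounds lying between control limits plus 3 SD, set per campaign, cut at about 8.5% in these data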;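 also: 0% = DMSO-only wells as the low control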
FAS-TE inh = FAS thioesterase domain inhibitors, primary screen, biochemical, fluorescence intensity, uHTS. Fatty acid synthase (Homo sapiens), P49327. recombinant FAS-TE, OMFH fluorogenic substrate, fluorescence endpoint. inhibition, % at 15 µM. 360,000 tested, 0.67% active. AID 602261, 2012;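 active = compounds whose normalised, plate-corrected inhibition of enzyme fluorescence in the single-dose primary screen is 50% or more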;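 also: 0% = DMSO with enzyme and 100% = substrate without enzyme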
sPLA2-III inh = human group III sPLA2 inhibitors, primary screen, biochemical, QFRET, BODIPY PC-A2 liposome substrate; inhibition, % at 12.2 µM; QFRET BODIPY PC-A2 liposome hydrolysis, fluorescence; AID 743126, 2013; 370,000 tested, 0.56% active;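 active = inhibition above mean plus 3 SD of compounds lying within the high and low control bounds, cut at about 19% in these data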;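 also: 0% = median of test compound wells and 100% = no enzyme DMSO wells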
GRIN3A LBD mod = binders of NR3A ligand-binding domain, primary screen, biophysical, differential scanning fluorimetry, uHTS; 340,000 tested, 2.5% active; Tm shift relative to glycine control, % at 25 µM; NR3A LBD differential scanning fluorimetry, Tm shift; 0% = protein alone, 100% = glycine-bound protein; AID 1259313, 2017; Glutamate receptor ionotropic, NMDA 3A (GRIN3A) ligand-binding domain;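 active = melting temperature shift of at least 10% of the positive control shift, at one fixed dose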
ADAM10 inh = human ADAM10 inhibitors, primary screen, biochemical, QFRET, HTS; Disintegrin and metalloproteinase domain-containing protein 10 (Homo sapiens), O14672; recombinant ADAM10, EDANS/DABCYL FRET peptide cleavage, 3 h; inhibition, % at 7 µM; 370,000 tested, 0.62% active;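 active = inhibition above a per-campaign cutoff equal to the mean of compounds falling between control-based bounds plus 3 SD, cut at about 20% in these data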;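 also: 0% = DMSO wells while the 100% control is not disclosed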
sPLA2 confirm = human group III sPLA2 inhibitors, confirmation, biochemical, QFRET, triplicate | shares compounds with sPLA2-III inh | inhibition, % at 12.2 µM | recombinant hGIII-sPLA2, BODIPY PC-A2 QFRET fluorescence | 2,000 tested, 34% active | AID 743280, 2014;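 active = mean inhibition across triplicates above the hit cutoff set in the earlier primary screen, cut at about 19% in these data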;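 also: 0% = enzyme with DMSO and 100% = DMSO wells lacking enzyme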
535nm interf = 535nm fluorescence optical interference, confirmation, artefact control for HGIII-sPLA2 inhibitor project, biochemical, QFRET. shares compounds with sPLA2-III inh. BODIPY FL product fluorescence interference. inhibition, % at 12.2 µM. 2,000 tested, 8.5% active. AID 743282, 2014;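 active = average inhibition above the solvent-only control mean plus 3 SD, cut at about 6% in these data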;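 also: 0% = DMSO with substrate plus product and 100% = DMSO with substrate alone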
Active calls of the source: *.

Screening COc1ccc2c(c1)cc(C(=O)N/N=C/c1c(O)c(C(=O)O)cc3ccccc13)n2C returned ADAM17 inh -63, FAS-TE inh 24, sPLA2-III inh 19*, GRIN3A LBD mod 11*, ADAM10 inh -133, sPLA2 confirm 17 and 535nm interf 2.
For Cc1ccc(-c2nnn(CC(=O)N(Cc3ccco3)C(C(=O)NC(C)(C)C)c3ccc(C)o3)n2)o1 (configuration not stated) the results were ADAM17 inh 0, FAS-TE inh 14, sPLA2-III inh -13, GRIN3A LBD mod -5 and ADAM10 inh 7.
For Cc1cc(NC(=O)c2ccc(NS(=O)(=O)c3ccc(F)cc3)cc2)no1 the results were ADAM17 inh -4, sPLA2-III inh -4 and ADAM10 inh -2.
CCC(C)NC(=O)CN1C(=O)C2CCCCN2C(=O)c2ccccc21 (configuration not stated) was read as ADAM17 inh -4, sPLA2-III inh 0 and ADAM10 inh -13.
O=C(CN1CCN(C2CCCCC2)CC1)NCCC1=CCCCC1 was read as ADAM17 inh -1, FAS-TE inh -7, sPLA2-III inh 20*, GRIN3A LBD mod -2, ADAM10 inh 0, sPLA2 confirm 4 and 535nm interf -19.
Screening C=CCN1[C@H](C#N)[C@@H](c2ccc(C#Cc3cccnc3)cc2)[C@H]1CO returned ADAM17 inh -19, sPLA2-III inh -2 and ADAM10 inh -72.
`CCc1n[nH]c(=S)n1/N=C/c1cc(Br)c(OC)cc1OC` gave ADAM17 inh -7, FAS-TE inh 3, sPLA2-III inh 22*, GRIN3A LBD mod 0, ADAM10 inh -18, sPLA2 confirm 19* and 535nm interf 5.
For CCOC(=O)CCNC(=O)N1CCCC(CCC(=O)N(C)CCc2ccccn2)C1 (configuration not stated) the results were ADAM17 inh -4, FAS-TE inh -1, sPLA2-III inh 24*, GRIN3A LBD mod 0, ADAM10 inh -1, sPLA2 confirm 0 and 535nm interf -10.
NC(=S)N/N=C/c1cc([N+](=O)[O-])ccc1Cl was read as ADAM17 inh -6, FAS-TE inh 2, sPLA2-III inh 20*, GRIN3A LBD mod -1, ADAM10 inh -15, sPLA2 confirm 13 and 535nm interf 0.
`Cc1cc(C(=O)N/N=C/c2c[nH]c3ccccc23)c(C)o1` gave ADAM17 inh 1, FAS-TE inh -2, sPLA2-III inh -18, GRIN3A LBD mod 8 and ADAM10 inh -8.
`NC(=S)N/N=C1\CCSc2ccc(Cl)cc21` gave ADAM17 inh -14, FAS-TE inh 0, sPLA2-III inh 30*, GRIN3A LBD mod 1, ADAM10 inh -24, sPLA2 confirm 15 and 535nm interf -6.
Screening COC(=O)[C@]12C[C@H](CC(=O)N3CCN(C(=O)C4CC4)CC3)C(=O)N(Cc3ccco3)C1=C[C@H](C(C)C)O[C@@H]2C1CC1 returned ADAM17 inh -3, sPLA2-III inh 20*, ADAM10 inh -8, sPLA2 confirm -3 and 535nm interf -20.
CN(C1=C(NC(=O)c2ccc(Cl)cc2)C(=O)c2ccccc2C1=O)c1ccccc1 was read as ADAM17 inh 4, FAS-TE inh 41, sPLA2-III inh 44*, GRIN3A LBD mod -18, ADAM10 inh 13, sPLA2 confirm 49* and 535nm interf 7.6*.
`O=C(OCC#CCSc1nnc(-c2cccc3ccccc23)o1)c1ccc(Cl)c(C(F)(F)F)c1` gave ADAM17 inh -6, sPLA2-III inh 4 and ADAM10 inh -9.
`Cc1cccnc1NC(=O)c1ccccc1-c1ccccc1C(=O)Nc1ncccc1C` gave ADAM17 inh 0, FAS-TE inh -8, sPLA2-III inh 0, GRIN3A LBD mod -1 and ADAM10 inh 7.
Screening COc1ccc(C(=O)Nc2ccc(S(=O)(=O)Nc3nccc(C)n3)cc2)cc1 returned ADAM17 inh 2, FAS-TE inh -6, sPLA2-III inh -5, GRIN3A LBD mod 1 and ADAM10 inh 8.
C/C(=N/NC(=O)CN(c1ccccc1)S(=O)(=O)c1ccccc1)c1ccccc1O was read as ADAM17 inh 3, FAS-TE inh 24, sPLA2-III inh 24*, GRIN3A LBD mod -5, ADAM10 inh 0, sPLA2 confirm 15 and 535nm interf -6.
`COc1ccc(Cn2cc(COC(=O)NCC(C)C)nn2)cc1` gave ADAM17 inh -7, sPLA2-III inh 0 and ADAM10 inh -5.
COC(=O)[C@]12C[C@H](CC(=O)N3CCOCC3)C(=O)N(Cc3ccc(Cl)cc3Cl)C1=C[C@H](C1CCCC1)O[C@@H]2C was read as ADAM17 inh 7, sPLA2-III inh 77*, ADAM10 inh 12, sPLA2 confirm -16 and 535nm interf -23.
`CCCCn1c(N)c(N(CCOC)C(=O)c2ccc(F)c(S(=O)(=O)N3CCOCC3)c2)c(=O)[nH]c1=O` gave ADAM17 inh -7, FAS-TE inh -9, sPLA2-III inh 20*, GRIN3A LBD mod 0, ADAM10 inh -14, sPLA2 confirm 7 and 535nm interf -5.
For CCOC(=O)CC[C@@]1(C(=O)OCC)C[C@@H](CC(=O)N2CCN(C(=O)c3ccco3)CC2)C(=O)N2CCCC=C21 the results were ADAM17 inh 3, sPLA2-III inh 3 and ADAM10 inh 4.
For COc1ccc(C(=O)NC(=S)Nc2nc(C)c(C(=O)N(C)C)s2)cc1 the results were ADAM17 inh 3, FAS-TE inh -2, sPLA2-III inh 22*, GRIN3A LBD mod 1, ADAM10 inh 13, sPLA2 confirm 15 and 535nm interf -4.
`CN(CC(=O)Nc1ccc(Cl)c(C(F)(F)F)c1)C(=O)c1ccc(S(=O)(=O)N2CCOCC2)cc1` gave ADAM17 inh 3, FAS-TE inh 10, sPLA2-III inh -24, GRIN3A LBD mod -2 and ADAM10 inh -3.
`C#CC[N+](C)(C)CCCCCCCCCCCC` gave ADAM17 inh -2, FAS-TE inh -9, sPLA2-III inh 23*, GRIN3A LBD mod -2, ADAM10 inh -16, sPLA2 confirm -6 and 535nm interf -33.
